Records with an inconclusive call do not appear. The source made the active and inactive calls. Calls come from the whole dose curve; as a rule, active = well fitted inhibition curve with a large enough effect; inconclusive = small, poorly fitted or top-dose-only effect; inactive = flat fitted curve, though single readings scatter. Non-standard residues stand in square brackets, D forms with d. Residues, ends and D or L forms follow the SMILES beside them. *: point of attachment. Benzoyl(4-tBu) = CC(C)(C)c1ccc(C(=O)*)cc1; Lys(Et2) = CCN(CC)CCCC[C@H](N)C(=O)O
assay: BET inhibitor-based combinations targeting novel dependencies in MECOM-rearranged (r) AML: AML-194 cell line (AID 2202237; note: nearly all actives have a fitted effect of over 40% in size;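 for viability (% of control): plate controls were vehicle wells for no effect and wells without cells for full effect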); details: AML-194 (MECOM-r AML) viability, CellTiter-Glo, 48 h; series mostly up to 46 µM; viability (% of control): at the top concentration
Excerpt: Ecotropic viral insertion site 1 (EVI1) is located on chromosome 3q26.2 as part of the MECOM (MDS and EVI1 complex) locus. Under normal hematopoiesis, EVI1 is a regulator of hematopoietic stem cell maintenance and self-renewal and EVI1 levels decrease as the cells differentiate. In approximately 5-10% of de novo acute myeloid leukemia (AML) EVI1 is aberrantly expressed, including Chromosomal inv(3)(q21;q26.2) or t(3;3)(q21;q26.2) alterations (MECOM-r) that account for about 50% of AML with EVI1 overexpression 31. AMLs with high levels of EVI1 have a poor prognosis and an overall survival time averaging between 10-14 months. EVI1 overexpression confers resistance in leukemia cells, highlighting the need to develop new targeted therapies for EVI1 overexpressing AMLs.
Here, we performed an unbiased chemical drug screening by evaluating the single agent activity of a collection of 2,480 oncology-focused, approved and investigational drugs (NCATS Mechanism Interrogation Plates, MIPE v5.0) against a panel of seven AML cell lines. These included four MECOM-r cell-lines (AML-191, AML-194, UCSD-AML1 and HNT-34) and three non-MECOM-r AMLs (MV4-11, OCI-AML3 and SET-2). Exploiting the mechanistic redundancy built in the library, we identified target-level sensitivities in MECOM-r AML cells and relative activity as compared to other AML subtypes.
A collection of 2480 mechanistically annotated dugs (MIPE v5.0) was used to screen four 3q26.2 rearranged AML cell lines and three non-3q26.2 rearranged AML cell lines. This library purposely exploits redundancy by including multiple inhibitors of key onco-targets, while simultaneously encompassing mechanistic diversity, targeting more than 800 distinct mechanisms of action. Briefly, cells were seeded in 5 uL of growth media using a Multidrop Combi dispenser into 1536 well white polystyrene tissue culture treated plates (Corning) at a density of 500cells/well. For each cell-line, for each of the 2480 drugs in MIPE v5.0 library, an 11-point dose curve was generated via a 1536 pin-tool. Plates were incubated for 48 hr at standard incubator conditions, covered by a stainless steel gasketed lid to prevent evaporation. Cell viability was determined by luminescence based, Cell Titer Glo assay (Promega). In detail, 3 uL of Cell Titer Glo were added to each well and plates were incubated at room temperature for 15 min with a stainless-steel lid in place. Luminescence readings were taken using a Viewlux (PerkinElmer) with a 2 s exposure time per plate. Compound dose-response curves were normalized to DMSO and empty well controls on each plate. Quantitative drug activity data from dose-response curves was determined utilizing area Under the Curve (AUC) and Z-transformed AUC (Z-AUC, a mean-centering transformation applied to each individual cell-line screened).
Potency is the fitted concentration of half-maximal effect.

Compound | viability (% of control) | Potency
O=C1OC(COc2ccccc2[N+](=O)[O-])CC1Cc1ccccc1 (stereo not given) | 112% (inactive) | –
CNC(=O)c1c(C)oc2cc(Oc3ncnc4cc(OC)c(OC)cc34)ccc12 | 104% (inactive) | –
NC(CO)(CO)CCc1ccc(Sc2cccc(OCc3ccccc3)c2)cc1Cl | – | 9.34 µM (active)
COCCNCc1ccc(-c2cc3nccc(Oc4ccc(NC(=S)NC(=O)Cc5ccc(F)cc5)cc4F)c3s2)nc1 | – | 2.63 µM (active)
C#Cc1cccc(Nc2ncnc3cc4c(cc23)OCCOCCOCCO4)c1 | 102% (inactive) | –
C=CC[N+]1([C@H]2C[C@H]3[C@@H]4CC[C@H]5C[C@H](O)[C@@H](N6CCOCC6)C[C@]5(C)[C@H]4CC[C@]3(C)[C@H]2OC(C)=O)CCCC1 | 105% (inactive) | –
N#Cc1ccnc(N2C(=O)CC[C@H]2C(=O)N(c2cncc(F)c2)C(C(=O)NC2CC(F)(F)C2)c2ccccc2Cl)c1 (stereo not given in full) | 112% (inactive) | –
C[C@H]1[C@H](O)O[C@@H]2O[C@@]3(C)CC[C@H]4[C@H](C)CC[C@@H]1[C@@]24OO3 | – | 4.68 µM (active)
C[C@]12CCC3=C4CCC(=O)C=C4CC[C@H]3[C@@H]1CC[C@@]2(O)CC#N | 100% (inactive) | –
CC(=O)N1CCC(Nc2cc(C(=O)NC[C@H](O)CN3CCc4ccccc4C3)ncn2)CC1 | 104% (inactive) | –
CC1(N)CCN(c2cnc(-c3cccc(Cl)c3Cl)c(N)n2)CC1 | 98% [at 15.6 µM] (inactive) | –
O=C(Nc1cccc(C(F)(F)F)c1)c1cccc2cc(Oc3cc(CO)ncn3)ccc12 | 110% (inactive) | –
Nc1nc(=S)c2[nH]cnc2[nH]1 | – | 3.72 µM (active)
O=S(=O)(c1cccc2cnccc12)N1CCCNCC1 | 105% (inactive) | –
CCN(CC)CCCC[C@H](NC(=O)[C@H](CC(C)C)NC(=O)[C@H](C)NC(=O)[C@H](Cc1ccccc1)NC(=O)c1ccc(C(C)(C)C)cc1)C(=O)N[C@@H](CO)C(=O)OC ({Benzoyl(4-tBu)}-FAL[Lys(Et2)]S-OMe) | 150% (inactive) | –
CC1(C)CC[C@]2(C(=O)O)CC[C@]3(C)C(=CC[C@@H]4[C@@]5(C)C[C@@H](O)[C@H](O)C(C)(C)[C@@H]5CC[C@]43C)[C@@H]2C1 | 109% (inactive) | –
C[C@@H]1COCCN1c1cc(C2(S(C)(=N)=O)CC2)nc(-c2ccnc3[nH]ccc23)n1 (stereo not given in full) | – | 5.25 µM (active)
C=CC(=O)Nc1cccc(Nc2nc(Nc3ccc(N4CCN(C(C)=O)CC4)cc3OC)ncc2C(F)(F)F)c1 | – | 18.6 µM (active)
CCCN(CCC)C(=O)C1=Cc2ccc(-c3ccc(C(=O)N4CCCC4)cc3)cc2N=C(N)C1 | – | 26.3 µM (active)
CC(C)(O)CNc1ncc(-c2ccnc(Nc3ccncc3)n2)c(CC2CC2)n1 | – | 16.6 µM (active)

Compound | viability (% of control) | Potency
COc1cc2c(Oc3ccc4[nH]c(C)cc4c3F)ccnc2cc1OCC1(N)CC1 | – | 8.33 µM (active)
CCCCCN(C)CCC(O)(P(=O)(O)O)P(=O)(O)O | 115% [at 5.12 µM] (inactive) | –
CN(Cc1ccccc1)C(=O)c1ccc(S(=O)(=O)Nc2ccccc2)cc1 | 97.7% (inactive) | –
CC(C)C(=O)OCC(=O)[C@@]12O[C@H](C3CCCCC3)O[C@@H]1C[C@H]1[C@@H]3CCC4=CC(=O)C=C[C@]4(C)[C@H]3[C@@H](O)C[C@@]12C | – | 16.6 µM (active)
COc1ccnc2[nH]cc(C(=O)C(=O)N3CCN(C(=O)c4ccccc4)C[C@H]3C)c12 | 111% (inactive) | –
CN[C@H]1CN(c2ccc3c(=O)c(C(=O)O)cn(-c4nccs4)c3n2)C[C@@H]1OC | – | 1.52 µM (active)
COC1CC(C(=O)c2ccc3c(N)ncc(-c4ccc(-c5cnn(C)c5)cc4)c3n2)C1 (stereo not given) | – | 11.8 µM (active)
O=C(CCc1ccc(O)cc1)c1c(O)cc(O)cc1O[C@@H]1O[C@H](CO)[C@@H](O)[C@H](O)[C@H]1O | 96.3% (inactive) | –
Clc1ccc(CCC(Cn2ccnc2)Sc2c(Cl)cccc2Cl)cc1 (stereo not given) | 86.4% (inactive) | –
N#Cc1cc2cc(CN3CCC(Nc4ncnc5sc(CC(F)(F)F)cc45)CC3)c(O)cc2n1Cc1cn[nH]c1 | – | 26.3 µM (active)
CC(=O)NCCCS(=O)(=O)O | 103% [at 15.6 µM] (inactive) | –
C[C@@H](Oc1cc(C(=O)Nc2ccc(C(=O)N3CCN(C)CC3)cc2)nnc1N)c1c(Cl)ccc(F)c1Cl | – | 0.934 µM (active)
CC1=C2C[C@H]3[C@@H](CC[C@@H]4C[C@H](NS(C)(=O)=O)CC[C@@]43C)[C@@H]2CC[C@@]2(C1)O[C@@H]1C[C@H](C)CN[C@H]1[C@H]2C | – | 23.5 µM (active)
CN[C@@H](C)C(=O)N[C@H](C(=O)N1CCC[C@H]1C(=O)Nc1sc(-c2ncco2)nc1-c1ccccc1)C1CCCCC1 | 108% (inactive) | –
CCc1cc(/C(C)=N/OCc2ccc(C3CCCCC3)c(C(F)(F)F)c2)ccc1CN1CC(C(=O)O)C1 | 104% (inactive) | –
O=C(O)CCC=CCC[C@@H]1[C@H](N2CCCCC2)[C@@H](O)C[C@@H]1OCc1ccc(-c2ccccc2)cc1 | 104% (inactive) | –
C=CC[C@@H]1/C=C(\C)C[C@H](C)C[C@H](OC)[C@H]2O[C@@](O)(C(=O)C(=O)N3CCCC[C@H]3C(=O)O[C@H](/C(C)=C/[C@@H]3CC[C@@H](O)[C@H](OC)C3)[C@H](C)[C@@H](O)CC1=O)[C@H](C)C[C@@H]2OC | – | 20.9 µM (active)
COc1cc(Oc2ccnc3cc(OC)c(OC)cc23)ccc1NC(=O)NC(C)c1nccs1 (stereo not given) | – | 13.2 µM (active)
COc1cc(OC)cc(N(CCNC(C)C)c2ccc3ncc(-c4cnn(C)c4)nc3c2)c1 | – | 18.6 µM (active)
COCCOc1cnc2ccn([C@H](C)c3nnc4c(F)cc(-c5cnn(C)c5)cn34)c(=O)c2c1 | 108% (inactive) | –

Source: PubChem BioAssay (NCATS)
